Assay outcomes deposited in PubChem by several laboratories.
Compounds with a hit are over-represented: about 13% of the library has one in this group of screens.
WT yeast gro inh = growth inhibition of WT strain, primary screen, mitochondrial fusion inhibitor project, WT and mutant strains, chemical genetic. mitochondrial fusion phenotypic screen. inhibition, % at 10 µM. 2.1% of 190,000 active. AID 1362, 2008; in the data active = inhibition above about 58%; tested in S. cerevisiae
RAM inhibit = inhibitors of the yeast RAM network, primary screen, dse1pr::URA3 reporter, 5-FOA selection | S. cerevisiae dse1pr::URA3 reporter, 5-FOA growth OD615, 2 d; analog-sensitive cbk1-as2 kinase mutant strain | inhibition, % at 50 µM | 1.8% of 190,000 active | AID 868, 2007;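 active = inhibition above a set limit, 3 SD over mean compound inhibition, cut at about 8.4% in these data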;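 also: inhibition rescues growth on 5-FOA so higher OD means more RAM inhibition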
CHOP inhibitor = inhibitors of CHOP promoter induction, primary screen, cell-based, unfolded protein response, luciferase reporter. 3.8% of 220,000 active. CHO-K1 CHOP-promoter luciferase, tunicamycin-induced, 15-18 h. inhibition, % at 10 µM;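 active = compounds that reduced the stress-induced luciferase reporter signal by more than about 70% of percent inhibition, limit read from the data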
Lmaj promast = Leishmania major promastigote growth inhibition, primary screen. Leishmania major promastigotes, resazurin fluorescence viability. inhibition, % at 10 µM. 9% of 200,000 active; in the data active = inhibition above about 50%;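 also: promastigotes grown with compound for 44 hours at 28 °C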
Numbers stand for hits; 0 = inactive; - = no result shown.

SMILES	WT yeast gro inh	RAM inhibit	CHOP inhibitor	Lmaj promast
O=C(Nc1ncc(Cc2ccccc2Cl)s1)c1ccc([N+](=O)[O-])cc1	0	0	0	0
Cc1cc2oc3c(c(=O)c2cc1C)C(c1ccc(C(C)C)cc1)N(CCCN1CCOCC1)C3=O (stereo unspecified)	0	0	0	0
CCc1cc(SC#N)ccc1N	0	0	0	0
O=C(N/N=C/c1ccc([N+](=O)[O-])o1)c1cc2c(ccc3ccccc32)o1	0	0	0	99
CCc1nnc(NC(=O)CCC(=O)NCCc2ccc(OC)c(OC)c2)s1	0	0	0	60.8
O=C(c1cccc2ccccc12)N1CCN(c2ccc([N+](=O)[O-])c(NCc3ccco3)c2)CC1	0	0	0	55.1
Cc1ccccc1N1CCN(C2=NC(=O)/C(=C/c3cn[nH]c3-c3ccccc3)S2)CC1	0	0	0	0
CCOC(=O)c1c(-c2ccc(OC)cc2)cn2ccccc12	0	0	0	0
Cc1ccc(C)n1-c1cccc(NC(=O)c2ccccc2)c1	0	0	0	76
CC(=O)c1cccc(CN2CCN(Cc3ccc(C)cc3)C(CCO)C2)c1 (stereo unspecified)	0	0	0	79.3
CCOC(=O)N1CCC(N2CCCC(CO)(Cc3cccc(Cl)c3)C2)CC1 (stereo unspecified)	0	0	0	87
O=C1CC(Sc2nnc(-c3ccccc3)o2)C(=O)N1c1ccccc1 (stereo unspecified)	0	0	0	0
CCC(NC(=O)CCl)c1ccc(C)cc1 (stereo unspecified)	0	0	0	0
CC(=O)n1cc(N(C(=O)CCl)c2ccc(Cl)cc2)c2ccccc21	-	-	107	-
CC(NC(=O)/C=C/c1cnc2ccccc2n1)C12CC3CC(CC(C3)C1)C2 (stereo unspecified)	0	0	0	0
O=C(O)c1ccc(/C=N/N2CCN(Cc3ccccc3)CC2)cc1	0	0	0	0
O=C(Nc1ccc(Cc2ccncc2)cc1)c1ccc(S(=O)(=O)N2CCCC2)cc1	0	0	0	99
CSc1cccc(CN2CCN(Cc3ccccc3)C(CCO)C2)c1 (stereo unspecified)	0	0	0	84
Cc1ccsc1C1NC(=O)c2c(sc3c2CCN(C)C3)N1 (stereo unspecified)	0	0	0	88
Cc1nsc(Nc2ccccc2)c1C#N	0	0	0	0
CCCCC(=O)Nc1ccc(S(=O)(=O)Nc2nccc(C)n2)cc1	0	0	0	0
Cc1ccc(S(=O)(=O)Nc2nc(C)c(NC(=O)Nc3ccc(Cl)cc3Cl)s2)cc1	0	0	0	0
CC(=O)NC(CC(=O)NC12CC3CC(CC(C3)C1)C2)c1ccccc1 (stereo unspecified)	0	0	0	63
O=C(N/N=C\c1ccc(F)cc1)c1ccc(Cn2cc(Br)c([N+](=O)[O-])n2)o1	0	0	0	0
O=C(C1=C[C@H](c2ccc3c(c2)OCO3)C[C@H](OCc2ccc(CO)cc2)O1)N1CCCCCCC1	0	0	0	61
SMILES	WT yeast gro inh	RAM inhibit	CHOP inhibitor	Lmaj promast
COc1cc(C2C(C#N)=C(N)N(Nc3ccccc3)C3=C2C(=O)CC(C)(C)C3)ccc1OCc1ccccc1 (stereo unspecified)	0	0	0	100
COc1cccc(CC(NC(C)=O)C(=O)NC2CCN(S(=O)(=O)c3ccc(F)cc3)CC2)c1OC (stereo unspecified)	0	0	0	0
Cc1nc2ccccn2c1C(=O)N/N=C/c1ccc([N+](=O)[O-])o1	0	0	0	100
CCOC(=O)c1ccc(NC(=O)COc2ccccc2CNC2CCCC2)cc1	0	0	0	100
NC(=O)c1nn(-c2ccc(Cl)cc2Cl)c(=O)cc1O	0	0	0	0
O=C(C[n+]1cccc(CO)c1)Nc1nc2ccccc2s1	0	0	0	0
O=S(=O)(NC1CCCC1)c1ccc(S(=O)(=O)N2CCc3ccccc32)cc1	0	0	86	0
O=C(Nc1ccccc1C(=O)Nc1nnc(C(F)(F)F)s1)c1ccccc1	-	-	88	-
Cc1ccccc1Nc1c(-c2ccccn2)nc2c(C)cccn12	0	0	0	0
CCOC(=O)C(=O)N/N=C/c1cccc(Br)c1	-	-	0	-
CCNc1nc(NCC)nc(Oc2ccc(OCC)nn2)n1	0	0	0	0
Cc1ccc(S(=O)(=O)c2nc(Nc3nccs3)sc2Cl)cc1	62	0	72	0
